Among the data in PubChem BioAssay (NCI) are growth values, retold here.

SMILES strings stand for the structures. Compounds without any hit were thinned out: in the full panel of roughly 83,000, 20% have a hit.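 Activity criterion: percent growth below 10, measured after cells in 96-well plates were exposed to a single compound concentration for 48 hours.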 Activity calls are given as the source filed them.

This assay has as its system NCI-H23 lung. The assay is described as follows: NCI-60 one-dose screen, 48 h (100 = growth as untreated, 0 = no growth, -100 = all killed). The settings on record: 10 µM unless noted.
`O=C(Cn1c(/C=C/c2ccc([N+](=O)[O-])cc2)nc2ccccc2c1=O)Nc1ccccc1`: the growth is 54.9% (inactive). To `Nc1nc2cc(-c3ccc4ncnc(NCc5ccccc5)c4c3)ccc2o1` belongs 24.4% (inactive); to `COc1ccc(-c2nc3ccc(-c4nnc(SCc5ccccc5)o4)cc3[nH]2)cc1`, 8.09% (active); to `O=C(OCCOCCO)N(c1cccc(Br)c1)c1nc(SCCN2CCOCC2)nc2c1cnn2CC(Cl)c1ccc(Br)cc1` (stereo not given), -0.582% (active).

In the case of `Oc1ccc(Cl)c(Nc2nc(SCCN3CCOCC3)nc3c2cnn3CC(Cl)c2ccc(Br)cc2)c1` (stereo not given), the growth is 31.8% (inactive). To `O=C1/C(=C/C=C/c2ccco2)SC(=S)N1CC(=S)C1C=CS(=O)(=O)C1` (stereo not given) belongs 83.1% (inactive).

Consider `COC(=O)c1cc(C(=O)CBr)n2c1ccc1c3ccccc3ccc12`, for which the growth was 51.4% (inactive). To `Cc1ccc(-c2cc(C(=O)N=Nc3c(O)[nH]c4ccc(F)cc34)c3ccccc3n2)cc1` belongs 15.1% (inactive); to `Nc1cc(-c2c[nH]c3ccc(F)cc23)nc2cc(-c3c[nH]c4ccccc34)nn12`, -12.7% (active). With `COc1cc(NC(=O)CSc2nnc(-c3ccc(-c4nc5ccc(Cl)cc5[nH]4)cc3)o2)cc(OC)c1OC`, the growth is 52.2% (inactive). Regarding `COc1ccc(C(=O)NNC(=O)CSc2nc3sc4c(c3c(=O)n2-c2ccc(Cl)cc2)CCCC4)cc1`, the growth was 63.2% (inactive).

Regarding `CN(CCSSCCN1CCOCC1)C(=O)Oc1cc2c(c3ccccc13)[C@H](CCl)CN2C(=O)c1cc2cc(OCCCN3CCC3)ccc2[nH]1`, the growth is -67.5% (active). To `O=C(Cc1c(-c2ccccc2[N+](=O)[O-])n(-c2ncnc3c2c(-c2ccccc2)c(-c2ccccc2)n3Cc2ccccc2)[nH]c1=O)c1ccc(Cl)c(Cl)c1` belongs 9.58% (active); to `O=C(c1ccc(Cl)cc1)C1[C@H](c2ccccc2Cl)[C@@H](c2ccccc2)NC12C(=O)Nc1ccc(Br)cc12` (stereo not given in full), -80.5% (active); to `Cc1cccc(-c2ccccc2Oc2ccc3nnc(Cl)n3n2)c1`, 96.8% (inactive). Take `CCC1(OC(=O)c2ccccc2SSCCOC(=O)CCCCC2SCC3NC(=O)NC32)C(=O)OCc2c1cc1n(c2=O)Cc2cc3ccccc3nc2-1` (stereo not given): the growth was 15.4% (inactive). Turning to `COc1ccc(/C=C/c2nc3ccccc3n3c(-c4cccc([N+](=O)[O-])c4)nnc23)cc1`, the growth was -78.1% (active).

Turning to `Cc1ccc(C(=O)Nc2cc(-c3ccncc3)cc(C(F)(F)F)c2)cc1C#Cc1cnc2cccnn12`, the growth was 35.5% (inactive). The same measure for `COc1ccc(N=Nc2c(N)nn3c(N)c(C#N)c(-c4ccccc4)nc23)cc1`: 32.3% (inactive). The same measure for `N#Cc1ccc(C(=O)NNC(=O)CSc2nc3sc4c(c3c(=O)n2-c2ccc(Cl)cc2)CCCC4)cc1`: 33.2% (inactive). Take `CCCCCCCCc1ccc(C(=O)Nc2cccc(O)c2)cc1`: the growth was 78.9% (inactive). The same measure for `COc1ccc(/C=C/C(=O)c2ccc(OC)c(S(N)(=O)=O)c2)c(C(F)(F)F)c1`: -78.3% (active); for `C#CCN(C)CCCOc1ccc(N(CC)C(=O)c2cc(C(C)C)c(O)cc2O)cc1Cl`: -5.94% (active); for `CC1=C(C(=O)OCc2ccccc2)C(c2ccc(N(C)C)cc2)n2c(nc3ccccc32)N1` (stereo not given): 90.8% (inactive). The same measure for `Cc1ccc(C2CC(c3ccc(NC(=O)Nc4ccccc4)cc3)=NN2c2ccc(S(N)(=O)=O)cc2)cc1` (stereo not given): -95.8% (active).
